Measurements from PubChem BioAssay AID623979 (Broad Institute, 2012).
Potency and affinity values are given separately. Records with an inconclusive call do not appear. Calls of active or inactive are those of the source.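 How the source made its calls: active means fitted half-maximal inhibition concentration at or below twice the top tested dose in every test run; inconclusive means runs disagree, or a weak flat response or poor fit; inactive means the rest, including flat or wrong-direction curves.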

Molecular target: Cyclin-dependent kinase 5 activator 1 (Homo sapiens) + Cyclin-dependent kinase 5 (Homo sapiens) (UniProt Q15078+Q00535)
Assay: inhibitors of human CDK5 activity – biochemical, microfluidic mobility shift, dry powder, set 2, selectivity assay for GSK3beta inhibitor project, dose response (AID 623979)
Settings: recombinant CDK5-p25, Caliper peptide conversion, 55 min; series mostly up to 35 µM; activity change, negative = inhibition: at the top concentration

Sequence of Cyclin-dependent kinase 5 activator 1 (Homo sapiens) + Cyclin-dependent kinase 5 (Homo sapiens) (Q00535 whole entry, looked up): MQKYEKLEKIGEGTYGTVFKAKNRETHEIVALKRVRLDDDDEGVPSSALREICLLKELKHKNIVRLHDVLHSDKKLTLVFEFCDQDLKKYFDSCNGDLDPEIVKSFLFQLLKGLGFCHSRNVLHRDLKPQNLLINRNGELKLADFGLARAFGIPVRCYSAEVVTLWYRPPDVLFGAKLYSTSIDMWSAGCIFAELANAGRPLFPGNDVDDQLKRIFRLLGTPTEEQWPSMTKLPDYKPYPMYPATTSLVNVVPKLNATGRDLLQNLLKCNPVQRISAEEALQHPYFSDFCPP
Sequence of Cyclin-dependent kinase 5 activator 1 (Homo sapiens) + Cyclin-dependent kinase 5 (Homo sapiens) (Q15078 whole entry, looked up): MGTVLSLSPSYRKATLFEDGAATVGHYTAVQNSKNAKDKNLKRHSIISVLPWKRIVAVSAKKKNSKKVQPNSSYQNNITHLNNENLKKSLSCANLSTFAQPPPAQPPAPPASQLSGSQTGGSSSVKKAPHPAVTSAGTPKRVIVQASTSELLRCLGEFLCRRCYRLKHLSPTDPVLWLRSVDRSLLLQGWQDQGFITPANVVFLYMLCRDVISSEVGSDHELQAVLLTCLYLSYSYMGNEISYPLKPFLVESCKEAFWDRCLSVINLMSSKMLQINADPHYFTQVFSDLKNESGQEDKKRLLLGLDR

Activity change, negative = inhibition, inactive:
Clc1ccc(CSc2nnc(-c3ccncc3)o2)c(Cl)c1 -0.53%
Nc1nc(NCC2CCCO2)nc(Nc2ccc(Cl)cc2)c1[N+](=O)[O-] (stereo not given) -6.71%
Cc1ccc(S(=O)(=O)N2CCN(CC(=O)N/N=C/c3ccccn3)CC2)cc1 -4.16%
CCOc1ccccc1/C=N/NC(=O)c1nnn(-c2nonc2N)c1CN1CCCCCC1 -4.37%
Cc1cccc(OCC(=O)Nc2ccc3c(c2)C(=O)NC3=O)c1 -5.65%
COC(=O)c1ccc(CSc2ccc3nnc(-c4ccc(F)cc4)n3n2)o1 -2.23%
Nc1nc(NCC2CCCO2)nc(Nc2ccc(F)cc2)c1[N+](=O)[O-] (stereo not given) -9.06%
Nc1nonc1-n1nnc(C(=O)N/N=C/c2c(F)cccc2Cl)c1-c1ccc2c(c1)OCO2 -2.78%
COc1cc(C(=O)N2CCN(c3ccccn3)CC2)cc(OC)c1OC -2.66%
Nc1nonc1-n1nnc(C(=O)N/N=C/c2cccc(Cl)c2)c1CN1CCCCCC1 -2.45%
